In PubChem BioAssay AID1851 (National Center for Advancing Translational Sciences (NCATS), 2009):
The whole screen tested about 16,000 compounds, of which about 5,700 (36%) were called active. Not shown: some 24% with an inconclusive outcome. Calls come from the whole dose curve; as a rule, active = well fitted curve in the direction sought with a large enough effect; inconclusive = small, poorly fitted or top-dose-only effect, or effect the other way; inactive = no such curve, though single readings can be large or run the other way. The list shows a part of the results.

target: Cytochrome P450 1A2 (Homo sapiens) (UniProt P05177); test: Cytochrome panel assay with activity outcomes; conditions: recombinant CYP, pro-luciferin dealkylation, luminescence, p450-cyp1a2; series mostly up to 57.1 µM; activity, negative = inhibition: at the top concentration
Sequence (P05177 whole entry, looked up): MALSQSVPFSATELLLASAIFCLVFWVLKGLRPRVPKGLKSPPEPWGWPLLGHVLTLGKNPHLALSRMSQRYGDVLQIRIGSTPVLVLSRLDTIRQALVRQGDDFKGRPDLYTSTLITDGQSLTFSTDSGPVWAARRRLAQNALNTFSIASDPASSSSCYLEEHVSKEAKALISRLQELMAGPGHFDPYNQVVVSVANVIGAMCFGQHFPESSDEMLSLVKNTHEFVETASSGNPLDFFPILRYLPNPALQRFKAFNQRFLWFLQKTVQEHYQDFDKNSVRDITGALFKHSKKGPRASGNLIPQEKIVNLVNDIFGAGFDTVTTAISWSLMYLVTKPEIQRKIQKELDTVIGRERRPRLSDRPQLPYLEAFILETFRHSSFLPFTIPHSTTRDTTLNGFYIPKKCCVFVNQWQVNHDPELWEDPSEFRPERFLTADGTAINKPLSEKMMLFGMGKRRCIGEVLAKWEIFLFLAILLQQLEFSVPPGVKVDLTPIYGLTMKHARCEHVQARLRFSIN
% is set by controls: 0 for no effect and ±100 for the full control effect.

activity, negative = inhibition, inactive:
CN(C)CCCNc1cc(O)c2c(c1O)C(=O)c1ccccc1C2=O -23.1% [at 2.29 µM]
N#Cc1c(-c2ccccc2)cc(-c2ccccc2)nc1SCc1nnc(-c2ccccc2)o1 -19.9%
O=C(O)[C@H]1CCCN(CCC=C(c2ccccc2)c2ccccc2)C1 -1.11%
CSc1nc(N)c2ncn([C@@H]3O[C@@H](COP(=O)(O)OP(=O)(O)O)[C@@H](O)[C@H]3O)c2n1 -5.39%
CS(=O)(=O)N1CCC2(CCCN(C(=O)Nc3cccc(C#N)c3)C2)CC1 4.7%
CCCCCc1nnc(NC(=O)C(=O)OCC)s1 -18%
CCOC(=O)C(=CNc1cccc(C)c1C)C(=O)OCC -19.1%
COc1ccccc1CNC(=O)CSc1nc2nc(C)cc(C)n2n1 -3.92%
Cc1nc2c(C#N)c(C)[nH]n2c(=O)c1Cc1ccccc1 -11.3%
COc1ccc(-c2nc(N)c3ncn([C@H]4O[C@@H](CO)[C@@H](O)[C@@H]4O)c3n2)cc1 -13% [at 2.29 µM]
COc1ccc(C2C(C(=O)c3ccco3)=C(O)C(=O)N2Cc2cccnc2)cc1OC (stereo not drawn) 6.62%
COc1ccc(C2/C(=C(/O)c3ccccc3)C(=O)C(=O)N2CC(C)O)c(OC)c1 (stereo not drawn) 12.5%
CCC(=O)Nc1cccc(-c2nnc(-c3cccc(NC(=O)CC)c3)o2)c1 -3.41%
Cc1ccccc1CN1C2=NCCN2C(=O)C2=C1CCN(Cc1ccccc1)C2 -2.99% [at 11.4 µM]
O=C(NCc1ccco1)c1nc2c(nnn2Cc2cccc(Cl)c2)c(=O)[nH]1 -10.5%
C#CCCCO/N=C1/C[C@@H](O)[C@@H](O)[C@@H]2[C@@H]3C(=O)N(CCC(=O)OCC)C(=O)[C@H]3CC[C@H]12 -10.2% [at 11.4 µM]
CC(C)(CN)CN 2.94% [at 11.4 µM]
O=C1CC[C@H](NC(=O)c2ccccc2)C(=O)N1 -20.9% [at 11.4 µM]
CCn1nc(C)c(NC(=O)/C=C/c2cnn(C)c2C)c1C -12%
COc1cc(CC(=O)O)ccc1O 0.616%
CC(C)(C)CNCCO 6.23% [at 2.29 µM]
CCOc1cc(/C=N/NC(=O)CN2CCCCC2)ccc1OCc1ccccc1 -28.3%
C/C(=N\O)c1cccc[n+]1Cc1ccccc1 -0.979% [at 11.4 µM]
NC(N)=NNC(=O)C(=O)O -1.69% [at 11.4 µM]
OCCN1CCN(c2nc(N3CCCCC3)nc(N3CCCCC3)n2)CC1 -14.8%
O=c1cc(N2CCC(Cc3ccccc3)CC2)[nH]c(=O)n1C1CCCCC1 -3.97%
COc1ccc(NC(=O)C2c3cc(OC)c(OC)cc3C(=O)N(C)C2c2cccnc2)cc1OC (stereo not drawn) -41.4%
CCCC(=O)N1c2ccccc2C(N(C(C)=O)c2ccccc2)CC1C (stereo not drawn) -9.48%
NCc1ccc(C(=O)O)cc1 -4.79% [at 2.29 µM]
COc1ccc(-n2c(-c3cnccn3)n[nH]c2=S)cc1 1.32%
CN(C)C[C@H]1CCC2=C(C1=O)C(c1ccc(Cl)c(Cl)c1)C1=C(CC[C@H](CN(C)C)C1=O)O2 -2.04% [at 2.29 µM]
Cn1cccc1C(=O)N1CCC2(CC1)CCN(c1ncccn1)CC2 1.14%
NS(=O)(=O)Cc1noc2ccccc12 -5.73%
Cc1cn(CC[C@H](N)C(=O)O)c(=O)[nH]c1=O -9.38% [at 11.4 µM]
COC(=O)C/C=C\[C@@H](C)[C@@H](/C=N\O[C@@H](C)CN1CCCCc2nc(C)c(C)cc21)NS(=O)(=O)c1ccc(C)cc1 -4.63% [at 11.4 µM]
COc1cccc(Cn2c(=O)c(-c3cc(F)cc(F)c3)nc3cnc(N4CCNCC4)nc32)c1 -17.6%
COc1cccc(/C=N/n2nnc3c(cnn3-c3ccccc3)c2=O)c1 -27.9%
Cc1ccc(Cl)cc1N1CCN(S(=O)(=O)c2ccc3c(c2)OCCO3)CC1 -22.6%
CC(=O)O[C@]12CC[N@+]3(C)CCCC[C@@H]3[C-]1Nc1ccccc12 -11% [at 11.4 µM]
CN(C)CCO[C@@H](c1ccc(Cl)cc1)c1ccccn1 -0.205% [at 25.6 µM]
COc1c(/C=N/Nc2ccc([N+](=O)[O-])cc2[N+](=O)[O-])c(C)nn1-c1ccccc1 -16.9%
COC(=O)[C@@]1(Cc2ccc(F)cc2)[C@@H]2C(=CC(=O)[C@H]2CC(=O)C(=O)N2CCCC2)CN1C(=O)c1ccccc1 -6.64%
CC(C)(C)c1nnc(NC(=O)NS(=O)(=O)c2ccccc2)s1 -30%
CN(C)c1ncc2nc(-c3cc(F)cc(F)c3)c(=O)n(CCC#N)c2n1 -15.7%
Cc1nonc1NC(=O)OCCN1CCOC1=O -12.4%
CN1CC(c2ccccc2)C2(COc3ccccc3C2=O)C12C(=O)Nc1ccccc12 (stereo not drawn) -2.04%
CCOC(=O)CNC(=O)c1cccnc1 -19.8%

AC50, active:
O=c1[nH][nH]c(C(F)(F)F)c1C=Nc1ccccc1Cl 14.1 µM
CC(C)C(=O)c1c(C(C)C)nn2ccccc12 0.631 µM
COc1ncc2nc(C)c(=O)n(-c3ccccc3)c2n1 5.01 µM
COc1cccc(-c2cc(NCc3cnc(C)cn3)ncn2)c1 5.01 µM
c1nc(N2CCNCC2)c2cc(-c3ccc4c(c3)OCO4)ccc2n1 2 µM
CCCC[C@@H]1C[C@H]1C(NC(=O)c1cccs1)c1ccc(Cl)cc1 (stereo partly drawn) 1 µM
CN(C)C(=O)c1ccc(-c2ccc3ncnc(NCc4cccs4)c3c2)cc1 15.8 µM
Cc1nc(-c2cccnc2)sc1C(=O)Nc1ccc(F)cc1F 4.47 µM
COc1ccc(CNc2ncnc3ccc(-c4ccc(N(C)C)cc4)cc23)c(OC)c1 2.51 µM
O=c1cnc2cncnc2n1Cc1ccccc1 25.1 µM
C/C(=N\NC(=O)c1[nH]c2c([N+](=O)[O-])cc(C)cc2c1-c1ccccc1)c1cccnc1 1.26 µM
CC(=O)c1cnc2cc(C)nn2c1C 22.4 µM
O=C1CSc2ccc(C(=O)NCCC3=CCCCC3)cc2N1 3.16 µM
COc1ccc(NC(=O)c2ncn[nH]2)cc1 11.2 µM
COc1ccccc1NC(=O)C(C/C=C(\C)Cl)C(C)=O (stereo not drawn) 12.6 µM
Brc1ccc2ncnc(Nc3cccc4ccccc34)c2c1 1.58 µM
COCCn1c(=O)cnc2cnc(Oc3ccc(OC)cc3)nc21 5.01 µM
COc1cccc(Nc2ncc3nc(C)c(=O)n(CCC#N)c3n2)c1 1.26 µM
COCCCNC(=O)/C=C/c1ccc(Cl)cc1 7.08 µM
CCCC(=O)Nc1nnc(Cc2ccccc2)s1 12.6 µM
COc1cccc(-c2nc(NCc3cnc(C)cn3)c3ccccc3n2)c1 0.398 µM
Cc1nc2c(c(-c3ccccc3)c1C#N)C(=O)c1ccccc1-2 0.2 µM
COc1cc(OC)c(OC)cc1C=NCC1(c2ccccc2)CCCC1 8.91 µM
O=C(CSc1nc2ccccc2s1)Nc1nccs1 2.24 µM
C=CCc1ccccc1OC[C@H](O)CNC(C)C 3.16 µM
NC(=O)c1ccc([N+](=O)[O-])cc1SCc1ccccc1 8.91 µM
Nc1ccc(C(=O)N/N=C/c2ccccc2)cc1 25.1 µM
COc1ccccc1-c1ccc2ncnc(N3CCOCC3)c2c1 0.631 µM
COc1ccc(-n2c(=O)cnc3cnc(N(C)C)nc32)cc1 5.01 µM
COc1ccc(-n2cccc2C=O)cc1OC 14.1 µM
COc1cccc(-c2nc(NCCc3c[nH]c4ccc(OC)cc34)c3ccccc3n2)c1 1.58 µM
CCCCNC(=O)CCn1c(=S)[nH]c2cc3c(cc2c1=O)OCO3 2.51 µM
Cc1ccc(C(=O)N/N=C/c2ccc([N+](=O)[O-])s2)cc1 2.82 µM
COC(=O)c1cccc(NC(=O)Nc2ccc(Cl)c(Cl)c2)c1 8.91 µM
CCN(CC)CC[n+]1ccc2c(C)c3[nH]c4ccccc4c3c(C)c2c1 2.51 µM
Cn1c(C(=O)N2COCC2(C)C)cc2c(=O)n3ccccc3nc21 6.31 µM
c1csc(CNc2ccnc(-c3ccoc3)n2)c1 1 µM
CCn1c(-c2ccoc2C)n[nH]c1=S 22.4 µM
CC(C)NC[C@H](O)COc1cccc2ccccc12 0.2 µM
CCn1c(SCC(=O)Nc2ccccc2C(=O)OC)nnc1-c1ccc(N)cc1 14.1 µM
Clc1ccccc1CSc1nnc(/C=C/c2ccccc2)o1 1.26 µM
C=CCn1cc(/C=N\NC(=O)c2cc3c(ccc4ccccc43)o2)c2ccccc21 1 µM
Cc1cccc(CNc2ncnc3ccc(-c4ccc(C(=O)N(C)C)cc4)cc23)c1 15.8 µM
COc1ccc(C(=O)n2nc(-c3ccccc3)nc2SC)cc1 0.562 µM
CC#CCOC(=O)c1c(C)nc2sc3c(c2c1N)CC[C@@H](O)C3 0.0251 µM
COc1ccc(-n2c(=O)c(-c3cccs3)nc3cncnc32)cc1 10 µM
Cc1nc2cncnc2n(Cc2ccccc2)c1=O 12.6 µM
O=S(=O)(CC(O)COc1ccccc1Cl)c1ccccc1 (stereo not drawn) 22.4 µM

AC50, inactive:
COc1ccc(NC(=O)c2ccc(C(=O)c3cc(OC)ccc3OC)cc2)cc1
CC(=O)N1CCC2(CCCN(c3ncccn3)C2)CC1
CC(C)(Oc1ccc([C@@H]2CC2(Cl)Cl)cc1)C(=O)O
